Laboratory results taken from the supplement of paper PMC8728848.
The sample as a whole holds a higher share of the strongest signals than the screen did.

Legend:
Assay in all cases: glycan array binding signal (z-score within array); higher = stronger binding
Settings in all cases: glycan notation: IUPAC condensed, linker removed
[1] = target: Fuc(a1-2)Gal(b1-3)GlcNAc(b1-2)Man(a1-3)[Fuc(a1-2)Gal(b1-3)GlcNAc(b1-2)Man(a1-6)]Man(b1-4)GlcNAc(b1-4)GlcNAc
Method in brief: (§1)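 Glycan array binding is given as a within-array Z-score, which can be read as non-binding when negative. The arrays, 3228 of them, came from the Consortium for Functional Glycomics database and were retained only where the protein sequence was available. Z-scores were averaged across arrays of the same protein sequence at different concentrations or buffers and across linkers.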

[2] = target: Fuc(a1-2)Gal(b1-3)GlcNAc(b1-3)GalNAc
Method in brief: as §1

[3] = target: Fuc(a1-2)Gal(b1-3)GlcNAc(b1-3)[Fuc(a1-2)Gal(b1-3)GlcNAc(b1-6)]GalNAc
Method in brief: as §1

[4] = target: Fuc(a1-2)Gal(b1-3)GlcNAc6S
Method in brief: as §1

[5] = target: Fuc(a1-2)Gal(b1-4)GlcNAc(b1-2)Man
Method in brief: as §1

[6] = target: Fuc(a1-2)[Gal(a1-3)]Gal(b1-3)GlcNAc(b1-2)Man(a1-3)[Fuc(a1-2)[Gal(a1-3)]Gal(b1-3)GlcNAc(b1-2)Man(a1-6)]Man(b1-4)GlcNAc(b1-4)[Fuc(a1-6)]GlcNAc
Method in brief: as §1

[7] = target: Fuc(a1-2)[Gal(a1-3)]Gal(b1-4)GlcNAc(b1-2)Man(a1-3)[Fuc(a1-2)[Gal(a1-3)]Gal(b1-4)GlcNAc(b1-2)Man(a1-6)]Man(b1-4)GlcNAc(b1-4)GlcNAc
Method in brief: as §1

[8] = target: Fuc(a1-2)[Gal(a1-3)]Gal(b1-4)GlcNAc(b1-2)Man(a1-3)[Fuc(a1-2)[Gal(a1-3)]Gal(b1-4)GlcNAc(b1-2)Man(a1-6)]Man(b1-4)GlcNAc(b1-4)[Fuc(a1-6)]GlcNAc
Method in brief: as §1

[9] = target: Fuc(a1-2)[GalNAc(a1-3)]Gal(b1-3)GlcNAc(b1-6)GalNAc
Method in brief: as §1

[10] = target: Fuc(a1-2)[GalNAc(a1-3)]Gal(b1-4)[Fuc(a1-3)]GlcNAc(b1-3)GalNAc
Method in brief: as §1

[11] = target: Fuc(a1-3)[Gal(b1-4)]GlcNAc(b1-6)[Gal(b1-3)GlcNAc(b1-3)]Gal(b1-4)Glc
Method in brief: as §1

[12] = target: Fuc(a1-3)[Gal3S(b1-4)]Glc
Method in brief: as §1

[13] = target: Fuc(a1-3)[GalNAc(b1-4)]GlcNAc
Method in brief: as §1

Fuc(a1-4)GlcNAc = target: Fuc(a1-4)GlcNAc
Method in brief: as §1

[14] = target: Gal(a1-3)Gal(b1-3)GlcNAc(b1-2)Man
Method in brief: as §1

Gal(a1-3)GalNAc = target: Gal(a1-3)GalNAc
Method in brief: as §1

Gal(a1-4)GlcNAc = target: Gal(a1-4)GlcNAc
Method in brief: as §1

Gal(b1-2)Gal = target: Gal(b1-2)Gal
Method in brief: as §1

[15] = target: Gal(b1-3)GlcNAc(b1-2)Man(a1-3)[Gal(b1-3)GlcNAc(b1-2)Man(a1-6)]Man(b1-4)GlcNAc(b1-4)GlcNAc
Method in brief: as §1

[16] = target: Gal(b1-3)GlcNAc(b1-2)Man(a1-3)[Gal(b1-3)GlcNAc(b1-2)Man(a1-6)]Man(b1-4)GlcNAc(b1-4)[Fuc(a1-6)]GlcNAc
Method in brief: as §1

[17] = target: Gal(b1-3)GlcNAc(b1-3)Gal(b1-4)[Fuc(a1-3)]GlcNAc
Method in brief: as §1

[18] = target: Gal(b1-3)GlcNAc(b1-6)[Gal(b1-3)]GalNAc
Method in brief: as §1

Gal(b1-4)Glc6S = target: Gal(b1-4)Glc6S
Method in brief: as §1

Gal(b1-4)GlcNAc(b1-2)Man = target: Gal(b1-4)GlcNAc(b1-2)Man
Method in brief: as §1

[19] = target: Gal(b1-4)GlcNAc(b1-2)Man(a1-3)Man(b1-4)GlcNAc(b1-4)GlcNAc
Method in brief: as §1

[20] = target: Gal(b1-4)GlcNAc(b1-2)[Gal(b1-4)GlcNAc(b1-4)]Man(a1-3)[Gal(b1-4)GlcNAc(b1-2)[Gal(b1-4)GlcNAc(b1-6)]Man(a1-6)]Man(b1-4)GlcNAc(b1-4)GlcNAc
Method in brief: as §1

[21] = target: Gal(b1-4)GlcNAc(b1-3)Gal(b1-4)GlcNAc(b1-2)Man(a1-3)[Gal(b1-4)GlcNAc(b1-3)Gal(b1-4)GlcNAc(b1-2)Man(a1-6)]Man(b1-4)GlcNAc(b1-4)[Fuc(a1-6)]GlcNAc
Method in brief: as §1

[22] = target: Gal(b1-4)GlcNAc(b1-3)Gal(b1-4)GlcNAc(b1-3)Gal(b1-4)GlcNAc(b1-2)Man(a1-3)[Gal(b1-4)GlcNAc(b1-3)Gal(b1-4)GlcNAc(b1-3)Gal(b1-4)GlcNAc(b1-2)Man(a1-6)]Man(b1-4)GlcNAc(b1-4)[Fuc(a1-6)]GlcNAc
Method in brief: as §1

[23] = target: GalNAc(b1-3)Gal(a1-4)Gal(b1-4)GlcNAc(b1-3)Gal(b1-4)Glc
Method in brief: as §1

GalNAc(b1-4)GlcNAc6S = target: GalNAc(b1-4)GlcNAc6S
Method in brief: as §1

GlcA(b1-6)Gal = target: GlcA(b1-6)Gal
Method in brief: as §1

[24] = target: GlcNAc(b1-2)Man(a1-3)[GlcNAc(b1-2)Man(a1-6)]Man(b1-4)GlcNAc(b1-4)GlcNAc
Method in brief: as §1

[25] = target: GlcNAc(b1-2)[GlcNAc(b1-4)]Man(a1-3)[GlcNAc(b1-4)][GlcNAc(b1-2)[GlcNAc(b1-6)]Man(a1-6)]Man(b1-4)GlcNAc(b1-4)[Fuc(a1-6)]GlcNAc
Method in brief: as §1

GlcNAc(b1-3)Gal(b1-4)Glc = target: GlcNAc(b1-3)Gal(b1-4)Glc
Method in brief: as §1

[26] = target: GlcNAc(b1-3)Gal(b1-4)GlcNAc(b1-3)Gal(b1-4)GlcNAc(b1-2)[GlcNAc(b1-3)Gal(b1-4)GlcNAc(b1-3)Gal(b1-4)GlcNAc(b1-6)]Man(a1-6)[GlcNAc(b1-3)Gal(b1-4)GlcNAc(b1-3)Gal(b1-4)GlcNAc(b1-2)Man(a1-3)]Man(b1-4)GlcNAc(b1-4)[Fuc(a1-6)]GlcNAc
Method in brief: as §1

[27] = target: GlcNAc(b1-3)Gal(b1-4)GlcNAc(b1-3)Gal(b1-4)GlcNAc(b1-3)Gal(b1-4)GlcNAc(b1-2)Man(a1-3)[GlcNAc(b1-3)Gal(b1-4)GlcNAc(b1-3)Gal(b1-4)GlcNAc(b1-3)Gal(b1-4)GlcNAc(b1-2)Man(a1-6)]Man(b1-4)GlcNAc(b1-4)GlcNAc
Method in brief: as §1

[28] = target: GlcNAc(b1-3)Gal(b1-4)GlcNAc(b1-3)Gal(b1-4)GlcNAc(b1-3)Gal(b1-4)GlcNAc(b1-3)Gal(b1-4)GlcNAc(b1-2)Man(a1-3)[GlcNAc(b1-3)Gal(b1-4)GlcNAc(b1-3)Gal(b1-4)GlcNAc(b1-3)Gal(b1-4)GlcNAc(b1-3)Gal(b1-4)GlcNAc(b1-2)Man(a1-6)]Man(b1-4)GlcNAc(b1-4)[Fuc(a1-6)]GlcNAc
Method in brief: as §1

[29] = target: GlcNAc(b1-3)[GlcNAc(b1-6)]GalNAc
Method in brief: as §1

GlcNAc(b1-4)GlcNAc = target: GlcNAc(b1-4)GlcNAc
Method in brief: as §1

[30] = target: GlcNAc6S(b1-3)Gal(b1-4)GlcNAc
Method in brief: as §1

[31] = target: Man(a1-3)[Man(a1-6)]Man(a1-6)[Man(a1-2)Man(a1-3)]Man(b1-4)GlcNAc(b1-4)GlcNAc
Method in brief: as §1

[32] = target: Neu5Ac(a2-3)Gal(b1-3)GalNAc(b1-3)Gal(a1-4)Gal(b1-4)Glc
Method in brief: as §1

[33] = target: Neu5Ac(a2-3)Gal(b1-3)GlcNAc
Method in brief: as §1

[34] = target: Neu5Ac(a2-3)Gal(b1-3)GlcNAc(b1-2)Man
Method in brief: as §1

Neu5Ac(a2-3)Gal(b1-4)Glc = target: Neu5Ac(a2-3)Gal(b1-4)Glc
Method in brief: as §1

[35] = target: Neu5Ac(a2-3)Gal(b1-4)GlcNAc(b1-2)Man(a1-3)[GlcNAc(b1-4)][Neu5Ac(a2-3)Gal(b1-4)GlcNAc(b1-2)Man(a1-6)]Man(b1-4)GlcNAc(b1-4)GlcNAc
Method in brief: as §1

[36] = target: Neu5Ac(a2-3)Gal(b1-4)GlcNAc(b1-6)GalNAc
Method in brief: as §1

[37] = target: Neu5Ac(a2-3)[Neu5Ac(a2-6)]GalNAc
Method in brief: as §1

Neu5Ac(a2-8)Neu5Ac = target: Neu5Ac(a2-8)Neu5Ac
Method in brief: as §1

[38] = target: Neu5Ac(a2-8)Neu5Ac(a2-8)Neu5Ac(a2-3)[GalNAc(b1-4)]Gal(b1-4)Glc
Method in brief: as §1

[39] = target: Neu5Gc(a2-8)Neu5Gc(a2-6)Gal(b1-4)GlcNAc
Method in brief: as §1

B1: PX9916F-bfa-443-24-443 (Bacteroides fragilis) (protein)
chain: DIRPVGSVIPQTAEEYRALLARAYLNVPNDRGLACLRSDEMLVNDNEYDRNSYGDIERWNDVSPFPGTSQFTWSNFYNVLFIANQVIESQKEITEGTPEVVNQLVGEAHLLRAYLHFVLVNLHGQPYTKSGALNSKSIPLKLDTDLEKTLGRNTVEEVYTSILSDIEHARELINKEKWETVFSYRFNVLSVDALQSRVSLYMGAWPKCLESAEAVLAKKSVLVDMNETPLALPNHFESVESITALEQVMGSSVNNAVWVPATFLALYQEGDKRLAAYFAAPDENGNRKSSKGGKREFSCTFRVGELYLNAAEAAANMDKLPHARMRLLELMRKRYTPEAYDKKENAVNVMDKNALISEILNERARELAFEGHRWFDLRRTTRPRMVKVLQGKTYILEQDDPRYTIPIPRDAIAANPGLAN
glycan array binding signal (z-score) [1]: 3.24 | glycan array binding signal (z-score) [2]: 0.31 | glycan array binding signal (z-score) [3]: -0.372 | glycan array binding signal (z-score) [4]: -0.338 | glycan array binding signal (z-score) [5]: 0.848 | glycan array binding signal (z-score) [6]: 8.18 | glycan array binding signal (z-score) [7]: 8.54 | glycan array binding signal (z-score) [8]: 2.44 | glycan array binding signal (z-score) [9]: 0.212 | glycan array binding signal (z-score) [10]: 2.91 | glycan array binding signal (z-score) [11]: 3.87 | glycan array binding signal (z-score) [12]: 0.001 | glycan array binding signal (z-score) [13]: 0.251 | glycan array binding signal (z-score) (Fuc(a1-4)GlcNAc): 1.76 | glycan array binding signal (z-score) [14]: -0.056 | glycan array binding signal (z-score) (Gal(a1-3)GalNAc): -0.469 | glycan array binding signal (z-score) (Gal(a1-4)GlcNAc): -0.265 | glycan array binding signal (z-score) (Gal(b1-2)Gal): 0.596 | glycan array binding signal (z-score) [15]: 0.347 | glycan array binding signal (z-score) [16]: 1.79 | glycan array binding signal (z-score) [17]: -0.126 | glycan array binding signal (z-score) [18]: 0 | glycan array binding signal (z-score) (Gal(b1-4)Glc6S): 0.038 | glycan array binding signal (z-score) (Gal(b1-4)GlcNAc(b1-2)Man): 2.63 | glycan array binding signal (z-score) [19]: -0.479 | glycan array binding signal (z-score) [20]: -0.78 | glycan array binding signal (z-score) [21]: 0.44 | glycan array binding signal (z-score) [22]: 2.81 | glycan array binding signal (z-score) [23]: 0.078 | glycan array binding signal (z-score) (GalNAc(b1-4)GlcNAc6S): 0.581 | glycan array binding signal (z-score) (GlcA(b1-6)Gal): 2.71 | glycan array binding signal (z-score) [24]: -0.266 | glycan array binding signal (z-score) [25]: -1.61 | glycan array binding signal (z-score) (GlcNAc(b1-3)Gal(b1-4)Glc): -0.475 | glycan array binding signal (z-score) [26]: -0.316 | glycan array binding signal (z-score) [27]: 2.55 | glycan array binding signal (z-score) [28]: -0.064 | glycan array binding signal (z-score) [29]: -0.249 | glycan array binding signal (z-score) (GlcNAc(b1-4)GlcNAc): 0.138 | glycan array binding signal (z-score) [30]: 0.017 | glycan array binding signal (z-score) [31]: 1.23 | glycan array binding signal (z-score) [32]: 0.297 | glycan array binding signal (z-score) [33]: -0.376 | glycan array binding signal (z-score) [34]: 4.28 | glycan array binding signal (z-score) (Neu5Ac(a2-3)Gal(b1-4)Glc): 0.058 | glycan array binding signal (z-score) [35]: -1.31 | glycan array binding signal (z-score) [36]: -0.155 | glycan array binding signal (z-score) [37]: -0.772 | glycan array binding signal (z-score) (Neu5Ac(a2-8)Neu5Ac): 1.37 | glycan array binding signal (z-score) [38]: -0.695 | glycan array binding signal (z-score) [39]: -0.576
